DT40 TDP1 no CPT: qHTS for Inhibitors of human tyrosyl-DNA phosphodiesterase 1 (TDP1): qHTS in cells in absence of CPT | DT40 Tdp1-/- hTDP1 cells, no CPT, ATP luminescence, 48 h | Potency, µM (highest dose often 46.2 µM), for inactives: at the top dose activity change, negative = growth inhibition, usual class: inhibitors | hit rate 15% among 420,000; also: nearly all actives have a fitted effect of over 55% in size
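Stably hTDP1-transfected Tdp1-null chicken DT40 cells were treated with library compounds minus camptothecin and grown for at least 48 hr at 37 °C, after which cellular ATP was quantified by luminescence.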
KB-3-1 tox: kills parental KB-3-1 adenocarcinoma cells; KB-3-1 viability, CellTiter-Glo ATP luminescence, 72 h; Potency, µM (doses to about 46.1 µM), most hits filed as cytotoxic; hit rate 1.4% among 400,000; AID 1347075; also: nearly all actives have a fitted effect of over 60% in size
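Parental KB-3-1 adenocarcinoma cells in phenol-red-free DMEM with 10% FBS were pin-treated with compounds at several concentrations, incubated 72 h at 37 °C, and viability read by CellTiter-Glo luminescence; concentration-effect curves were fitted after normalization.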
HT1080 IDH1KD tx: kills HT-1080 cells with IDH1 knockdown; HT-1080 IDH1 knockdown viability, ATP luminescence, 48 h; Potency, µM (series often up to 46.1 µM), inactives show at the top dose activity, negative = toxicity, actives largely listed as cytotoxic; hit rate 2% among 360,000;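 also: 0% = DMSO wells and -100% = cell-free medium wells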
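In this qHTS, HT-1080 cells depleted of IDH1 are exposed for 48 h at 37 °C to compound titrations. Toxicity is scored from CellTiter-Glo luminescence, with DMSO as full viability and medium alone as none.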
DT40 TDP1 CPT: DT40-hTDP1 cell growth loss with CPT | chicken DT40 Tdp1-/-;hTDP1 cells + 20 nM CPT, ATP luminescence, 48 h | Potency, µM (top dose mostly 46.2 µM), without a hit: top-dose activity change, negative = growth inhibition, actives largely listed as inhibitors | hit rate 12% among 420,000; also: nearly all actives have a fitted effect of over 55% in size
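Chicken DT40 Tdp1-/- cells complemented with human TDP1, 400 cells/well, exposed to compounds plus 20 nM camptothecin for at least 48 h at 37 C; viability read as ATP content by CellTiter-Glo luminescence.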
HT1080-NT tox: kills 2HG-producing HT-1080-NT fibrosarcoma cells | AID 686970 | hit rate 1.6% among 360,000 | Potency, µM (top dose mostly 46.1 µM), for inactives: at the top dose activity, negative = less viability, actives largely listed as cytotoxic | HT-1080-NT fibrosarcoma viability, CellTiter-Glo ATP luminescence, 48 h;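 also: NT is the 2HG producing partner of a matched IDH1 knockdown line; 0% = DMSO-treated cells and -100% = media-only wells without cells; nearly all actives have a fitted effect of over 55% in size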
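HT-1080-NT; 750 cells/well; 5% FBS RPMI; 48 h compound, 37 degrees C; CellTiter-Glo luminescence; curve fitting and curve-class assignment.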
KB-V1 MDR tox: KB-V1 MDR subline cytotoxicity; KB-V1 MDR cells viability, CellTiter-Glo, 72 h; Potency, µM (highest dose often 46.1 µM), usual class: cytotoxic; hit rate 3.4% among 400,000; also: nearly all actives have a fitted effect of over 60% in size
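Compound-treated KB-V1 multidrug-resistant cells, 72 h, 37 degrees C; viability by CellTiter-Glo. Fitted qHTS curves give the values.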
* marks the source's active call; other numbers are inactive results; i = inactive; ? = inconclusive; . = no result shown; [ ] = remark or other dose. The list is not random: actives were taken first. Their share in the collection is about 19%. Calls follow the shape of the dose curve; as a rule, active = well fitted curve in the direction sought with a large enough effect; inconclusive = small, poorly fitted or top-dose-only effect, or another doubt; inactive = no such curve, though single readings can be large; an effect the other way counts as inactive or inconclusive. Unless noted, % is scaled to controls: 0 for no effect and ±100 for the full control effect; potency is read from the fitted curve at half-maximal effect.

SMILES	DT40 TDP1 no CPT	KB-3-1 tox	HT1080 IDH1KD tx	DT40 TDP1 CPT	HT1080-NT tox	KB-V1 MDR tox
OCC1(Cc2ccccc2)CCCN(Cc2c[nH]c3ccccc23)C1 (stereo unspecified)	18.4µM*	i	-3.7%	11.6µM*	-16.6%	i
O=C(NCCNC(=O)c1cc(OCC(F)(F)F)ccc1OCC(F)(F)F)Nc1ccc(OC(F)(F)F)cc1	23.1µM*	i	-17.9%	?	-25.8%	i
Cc1nc2c3cc(Cl)ccc3n(CCN3CCOCC3)c2s1	14.6µM*	?	20.6µM*	?	23.1µM*	?
COCCCNc1c2c(nc3ccccc13)CCC2	?	i	0.6%	?	0.0%	?
CC(NC(=O)c1sc2ncccc2c1-n1cccc1)c1ccccc1 (stereo unspecified)	23.1µM*	i	.	?	.	i
COc1cccc(CNC(=O)Cn2nc(C)n3c(cc4cc(C)ccc43)c2=O)c1OC	-5.9%	.	.	-11.7%	.	.
CC(C)[C@H]1C(=O)Nc2ccccc2N1C(=O)N[C@@H](Cc1ccccc1)C(=O)N[C@@H](Cc1ccccc1)C(=O)O	-22.9%	i	?	-1.2%	2.1%	i
CC1CCN(CCOc2ccc(C(=O)c3ccccc3)cc2)CC1	?	i	-11.3%	16.4µM*	-10.4%	i
C[C@]12c3[nH]c4ccc(Cl)cc4c3CCN1C(=O)[C@@H](CC(=O)NCC13CC4CC(CC(C4)C1)C3)C[C@@H]2C(=O)N1CCOCC1	13µM*	?	?	10.3µM*	23.1µM*	?
Cc1c(C(=O)Nc2nnc(C(F)(F)F)s2)oc2ccccc12	?	i	-1.7%	?	-13.8%	18.4µM*
CC(C)(C)c1csc(NC(=O)Cc2ccc(S(=O)(=O)N3CCOCC3)s2)n1	14.6µM*	i	?	?	-19.0%	?
Cc1cc2c(OCC(O)CNCc3ccco3)cccc2[nH]1 (stereo unspecified)	16.3%	i	?	-16.5%	-25.0%	i
CO[C@@H]1CN(C)C(=O)c2ccc(NC(=O)C3CCC3)cc2OC[C@H](C)N(CC2CCCCC2)C[C@H]1C	?	i	?	?	?	?
COc1ccccc1NS(=O)(=O)c1ccc(C)c(C(=O)NCC2CCCO2)c1 (stereo unspecified)	-0.4%	i	-8.5%	-0.6%	6.6%	i
O=C(Nc1cccc(Cl)c1)NC1CC2CCC(C1)N2Cc1cccs1 (stereo unspecified)	25.9µM*	i	2.5%	20.6µM*	-6.9%	i
CCOC(=O)c1cccc(NC(=O)CN2CCN(c3ccc(OC)cc3)CC2)c1	?	i	9.4%	-11.3%	2.3%	20.6µM*
O=[N+]([O-])c1cc(/C=N/Nc2nc(N3CCCCC3)nc(N3CCCCC3)n2)ccc1O	?	i	11.2%	14.3%	22.5%	i
CCOC(=O)/C(=C\c1cccc(O)c1)c1nc2sc(C)c(C)c2c(=O)[nH]1	23.1µM*	?	?	9.2µM*	?	?
CN(C(=O)COC(=O)c1cnc(Cl)c(Cl)c1)C1CCCCC1	-26.4%	i	-0.9%	-28.2%	0.7%	i
COc1ccc(N(CC(=O)NC2CCS(=O)(=O)C2)S(=O)(=O)c2ccc(Cl)c(Cl)c2)cc1 (stereo unspecified)	-20.3%	i	9.4%	-20.1%	16.4%	i
Cc1nnc(N2CCC(C(=O)NCCC(C)C)CC2)c2nn(-c3ccc(Cl)cc3)c(C)c12	20.6µM*	i	.	?	.	i
C=CCNC(=S)N/N=C/c1cn(-c2ccccc2)nc1-c1ccc(OC)cc1	9.2µM*	i	?	-27.5%	-1.7%	i
Cc1nc(C)c(-c2csc(Nc3ccc(S(N)(=O)=O)cc3)n2)s1	?	i	-7.0%	?	-17.6%	i
Cc1ccc2c(c1)c1c(c(=O)n(Cc3ccccc3)c(=O)n1Cc1cccc(F)c1)n2C	?	i	.	?	.	i
Cc1ccc(S(=O)(=O)N2CCN(C(=O)c3cc(C4CC4)nc4c3cnn4C(C)C)CC2)cc1	4.11µM*	?	0.0%	?	-3.7%	i
SMILES	DT40 TDP1 no CPT	KB-3-1 tox	HT1080 IDH1KD tx	DT40 TDP1 CPT	HT1080-NT tox	KB-V1 MDR tox
CC1C(=O)NN=C1C(=O)N/N=C/c1cccs1 (stereo unspecified)	-27.8%	i	-23.6%	-24.3%	-15.7%	i
O=C(CCN1CCCCC1)c1ccc2c(c1)OCO2	10.3µM*	?	-2.3%	7.31µM*	-22.3%	i
COc1ccccc1NC(=O)NCC1CC1(Cl)Cl (stereo unspecified)	-16.7%	i	18.3%	-4.6%	0.0%	i
C[C@@H]1CC[C@]2(C(=O)O[C@@H]3O[C@H](CO)[C@@H](O)[C@H](O)[C@H]3O)CC[C@]3(C)C(=CCC4[C@@]5(C)CC[C@H](O[C@@H]6OC[C@H](O)[C@H](O[C@@H]7O[C@H](CO)[C@@H](O)[C@H](O)[C@H]7O)[C@H]6O)C(C)(C)C5CC[C@]43C)C2[C@]1(C)O (stereo partly specified)	4.7%	i	-1.2%	-12.8%	2.3%	i
COC(=O)[C@@]1(Cc2ccc(F)cc2)[C@H]2c3cc(C(=O)N4CCCC4)n(CCc4ccccn4)c3C[C@H]2CN1C(=O)c1ccccc1	-8.7%	i	-20.7%	?	-14.5%	i
CN(C)CCNC(=O)c1cccc(-c2cc(NC=O)c3ncc(-c4cccc(C(F)(F)F)c4)n3c2)c1	5.17µM*	i	16.4µM*	3.26µM*	29.1µM*	i
Nc1ccc(S(=O)(=O)Nc2nc(-c3ccccc3)cc(-c3ccccc3O)n2)cc1	-16.0%	i	?	-23.6%	-18.6%	i
Cc1ccc(C(=O)C[n+]2cccc3cccc(O)c32)cc1	?	i	.	?	.	i
CCOCC(=O)Nc1cc(S(=O)(=O)N2CCOCC2)ccc1N1CCCCC1	16.4µM*	i	1.8%	14.6µM*	11.8%	i
Cc1ccc(NC(=O)CSc2nc(-c3ccc(F)cc3)cc(C(F)(F)F)c2C#N)cc1	-24.3%	i	.	?	.	i
COc1ccc(/C=N/NC(=O)Cn2cnc3ccccc3c2=O)cc1	-1.0%	i	3.5%	-2.6%	5.2%	3.26µM*
O=c1cc(SCc2ccc(Cl)cc2Cl)nc[nH]1	-17.7%	i	-8.1%	-4.1%	-7.1%	i
CCc1ccc(OC(=O)CN2C(=O)c3ccccc3C2=O)cc1	-0.1%	i	4.1%	-5.1%	1.5%	?
Cn1c(N2CCN(c3ccccn3)CC2)nc2c1c(=O)n(Cc1ccc(Cl)cc1)c(=O)n2C	?	i	6.3%	16.4µM*	7.1%	?
CCOc1ccc(-c2nn(-c3ccccc3)cc2/C=C(\C#N)S(=O)(=O)c2ccccc2)cc1C	13µM*	?	?	?	28.0%	?
CC(=O)OCCN1CCN(C(=O)CN2C(=O)NC(c3ccccc3)(c3ccccc3)C2=O)CC1	-4.1%	i	1.8%	3.2%	-11.3%	i
